Activity calls are given as the source filed them. Rule for the calls: active = hit-call score of the fitted dose curve at least 0.9, where 1 is the maximum; inconclusive = response in the unintended direction; inactive = score below 0.9.
Target: Estrogen receptor (Homo sapiens) (UniProt P03372)
Test: OT_ER_ERaERa_1440: Odyssey Thera (OT) 24-hour HEK293T Protein-Complementation Assay for Estrogen Receptor-alpha/-alpha Homodimer (AID 2283349);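 note: hits raise fluorescence above DMSO for agonists and antagonists alike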
How it was run: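 HEK293T, stable ERα LBD (aa 310-547) homodimer PCA; 24 h compound exposure; mean fluorescence intensity (nuclear for agonists, nuclear plus cytoplasmic for antagonists) vs vehicle; positive fitting direction, DMSO baseline.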

Chain of Estrogen receptor (Homo sapiens) (P03372 whole entry, looked up): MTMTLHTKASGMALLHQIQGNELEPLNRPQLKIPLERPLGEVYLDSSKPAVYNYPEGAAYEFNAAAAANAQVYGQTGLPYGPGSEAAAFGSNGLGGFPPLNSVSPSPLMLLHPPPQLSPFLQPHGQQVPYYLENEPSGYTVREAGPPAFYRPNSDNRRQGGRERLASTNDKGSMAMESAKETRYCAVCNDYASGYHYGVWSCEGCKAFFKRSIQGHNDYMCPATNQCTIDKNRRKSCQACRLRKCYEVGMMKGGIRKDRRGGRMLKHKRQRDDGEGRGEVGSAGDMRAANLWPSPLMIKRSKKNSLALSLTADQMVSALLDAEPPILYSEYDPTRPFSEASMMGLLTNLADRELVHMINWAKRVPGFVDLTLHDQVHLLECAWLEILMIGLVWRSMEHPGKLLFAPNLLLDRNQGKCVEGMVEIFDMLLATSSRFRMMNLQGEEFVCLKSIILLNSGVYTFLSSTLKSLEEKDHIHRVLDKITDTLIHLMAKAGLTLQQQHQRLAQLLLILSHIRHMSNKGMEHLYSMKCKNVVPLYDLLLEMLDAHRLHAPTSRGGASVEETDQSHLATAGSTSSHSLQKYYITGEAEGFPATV

SMILES	outcome	AC50
CCC(C)(O)CCCC(C)C (centres undefined)	inactive	
CCCCCCCCCCCCCC(=O)OC(C)C	inactive	
CCc1cccc(C)c1N		74.6 µM (active)
CCCCCC(=O)OCC	inactive	
C=CCOC(=O)c1ccc(C(=O)OCC=C)c(C(=O)OCC=C)c1	inactive	
CCCCC(CC)COC(=O)/C=C/c1ccc(OC)cc1 (centres undefined)	inactive	
O=S(=O)(O)c1ccc(N=Nc2c(O)ccc3ccccc23)cc1	inactive	
O=C(O)c1ccc2c(c1)C(=O)OC2=O	inactive	
CCCCCCCCCC(C)=O	inactive	
CC1=CC=C(C(C)C)CC1		31.5 µM (active)
CC(C)COC(=O)CC(C(=O)OCC(C)C)S(=O)(=O)O (centres undefined)	inactive	
O=C(Oc1ccccc1)c1ccccc1O	inactive	
CC(=O)c1ccccc1O	inactive	
Cc1c(C(=O)c2c[nH]n(C)c2=O)ccc(S(C)(=O)=O)c1C1=NOCC1	inactive	
CC(C)(C)N	inactive	
COC(=O)c1ccccc1C	inactive	
CCCCOCCOC(=O)COc1ccc(Cl)cc1Cl	inactive	

SMILES	outcome	AC50
CC(=O)/C=C/C1C(C)=CCCC1(C)C (centres undefined)	inactive	
COc1ccc(C(=O)c2ccccc2)c(O)c1		66.7 µM (active)
C=C(C)C1CC=C(C)CC1 (centres undefined)	inactive	
CCCCCCCO	inactive	
CCCC(CC)c1ccccc1 (centres undefined)	inactive	
O=C(O)CCC(=O)O	inactive	
CCCCc1ccc(Cl)cc1	inactive	
COc1cc(O)c(C(=O)c2ccccc2)cc1S(=O)(=O)O	inactive	
CCCCCCOc1ccc(N)cc1		23.9 µM (active)
C=C[C@@]1(C)CC(=O)[C@]2(O)[C@@]3(C)[C@@H](O)CCC(C)(C)[C@@H]3[C@H](O)[C@H](OC(C)=O)[C@@]2(C)O1	inactive	
CCCC=C(C=O)CC	inactive	
Fc1ccc(Br)cc1	inactive	
C[Si]1(C)O[Si](C)(C)O[Si](C)(C)O[Si](C)(C)O[Si](C)(C)O1		50 µM (active)
CC12CCC(CC1)C(C)(C)O2	inactive	
Cc1ccc(C)c(OCCCC(C)(C)C(=O)O)c1	inactive	
O=C(O)CC(C(=O)O)S(=O)(=O)O (centres undefined)	inactive	
CCc1occc(=O)c1O	inactive	
